Data as given in ChEMBL document CHEMBL3433997, “St. Jude Leishmania screening dataset” (2016).

Columns and labels:
Assay type in all cases: functional
[1] = biological target: Solute carrier family 2, facilitated glucose transporter member 1 (Homo sapiens) (UniProt P11166); assay: ST_JUDE_LEISH: Cytotoxicity at 2uM final concentration against transgenic Leishmania Mexicana promastigotes LmGLUT1 that are glucose transport deficient and complemented with the human glucose transporter GLUT1. Activity is measured by DNA content using SYBR green in vitro
Sequence of Solute carrier family 2, facilitated glucose transporter member 1 (Homo sapiens) (P11166 whole entry): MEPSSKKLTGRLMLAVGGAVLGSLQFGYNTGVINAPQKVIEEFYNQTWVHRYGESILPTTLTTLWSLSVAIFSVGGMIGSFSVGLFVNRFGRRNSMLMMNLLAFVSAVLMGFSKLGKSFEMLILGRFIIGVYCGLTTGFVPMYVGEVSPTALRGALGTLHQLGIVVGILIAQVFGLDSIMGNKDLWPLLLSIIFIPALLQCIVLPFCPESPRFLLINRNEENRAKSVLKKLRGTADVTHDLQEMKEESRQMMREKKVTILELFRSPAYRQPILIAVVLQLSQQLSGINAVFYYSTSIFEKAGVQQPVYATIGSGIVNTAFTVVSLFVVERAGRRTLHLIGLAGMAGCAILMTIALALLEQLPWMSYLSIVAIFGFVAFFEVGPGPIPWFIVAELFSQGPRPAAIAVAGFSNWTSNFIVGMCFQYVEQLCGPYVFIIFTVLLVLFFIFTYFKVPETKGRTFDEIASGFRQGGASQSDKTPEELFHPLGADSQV

[2] = biological target: Hexose transporter 1 (Plasmodium falciparum) (UniProt O97467); assay: ST_JUDE_LEISH: Cytotoxicity at 2uM final concentration against transgenic Leishmania Mexicana promastigotes LmPfHT that are glucose transport deficient and complemented with the Plasmodium falciparum hexose transporter. Activity is measured by DNA content using SYBR green in vitro
[3] = biological target: Glucose transporter (Leishmania mexicana) (UniProt O61059); assay: ST_JUDE_LEISH: Cytotoxicity at 2uM final concentration against transgenic Leishmania Mexicana promastigotes LmGT2 that are glucose transport deficient and complemented with the L. Mexicana glucose transporter 2. Activity is measured by DNA content using SYBR green in vitro

SMILES | inhibition [1] | inhibition [2] | inhibition [3]
COc1cc(CNC2Cc3ccccc3C2)ccc1Oc1ccc2nc[nH]c2c1 | 2.66% | 0.67% | 0.95%
CC(c1cccc(S(=O)(=O)NCc2ccc(Cl)cc2Cl)c1)N1CCC(N2CCCCC2)CC1 (stereo not given) | 8.44% | 4.33% | 3.71%
O=C(Nc1ccc(Cl)cc1)c1cc(Cl)ccc1NC(=O)C1(c2ccc(Cl)cc2)CCCC1 | -0.07% | 2.74% | 1.43%
CC(C)CCNC(=O)c1cnc2c(O)cccc2c1Nc1cccc(NC(=O)c2ccc(F)cc2)c1 | 4.52% | 7.98% | 0.01%
CC(CCCCOCCc1ccccc1)NCC(O)c1cc(Cl)c(N)c(Cl)c1 (stereo not given) | 2.66% | 0.7% | 2.18%
Cn1nc(-c2ccc(Cl)cc2)c2cc(C(=O)NCCN3CCOCC3)sc21 | -0.16% | 1.5% | -0.52%
N=C(N)NN=CC(=O)Nc1ccc(Cl)c(Cl)c1 | 0.13% | -1.4% | -1.96%
Cc1cc(N[C@@H](CC(C)C)C(=O)Nc2ccccc2)nc(Nc2ccccc2)n1 | 1.17% | -0.52% | -0.1%
Cc1cccc2nc(-c3ccc(-c4cccc(CNCc5cccc(N)c5)c4)cc3)[nH]c12 | 2.44% | 2.16% | -1.02%
Cc1cnc(Nc2ccccc2)nc1N[C@@H](CCCN)C(=O)Nc1ccccc1 | -1.01% | -0.2% | -0.3%
OC(CNC1CCCCC1)Cn1c2ccc(I)cc2c2cc(I)ccc21 (stereo not given) | 0.77% | 1.51% | 1.17%
COc1ccc2cc(C(=O)NC3CCC(CCN4CCc5cc(C#N)ccc5C4)CC3)[nH]c2c1 (stereo not given) | 3.48% | 0.58% | 3.6%
Cc1cc(C)c(S(=O)(=O)N2CCCCC(c3cccc(C(F)(F)F)c3)=N2)c(C)c1 | 1.84% | 1.41% | 1.47%
Cc1ccc(NC(=O)Nc2cccc(Cl)c2)cc1-c1ccc(C(=O)Nc2ccncc2)cc1 | -1.84% | -1.56% | -1.5%
CCn1c(Cc2ccccc2)nnc1SCC(=O)N1c2ccccc2Sc2ccccc21 | 4.01% | 3.52% | 2.39%
Oc1ccc(CCNc2nc(NCc3cccc(OCc4cccc(F)c4)c3)nc(N3CCNCC3)n2)cc1 | -1.28% | 0.71% | 1.08%
NC(=O)c1ccc(NCC(=O)Nc2cccc(-c3cccc(-c4nc5ccccc5[nH]4)c3)c2)cc1 | 2.82% | 4.21% | 0.95%
COc1cc(C)c(NC(=O)c2cccc3c(=O)c(C)c(-c4ccccc4)oc23)cc1OC | 6.49% | -0.38% | -1.52%
O=C(NC1CCN(CCC[C@]2(c3ccc(Cl)c(Cl)c3)CCCN(C(=O)c3ccccc3)C2)CC1)c1ccc(F)cc1 | 3.29% | 2.13% | 2.74%
CCN1CCN(c2ccc(NC(=O)c3cc4c(C)nn(-c5ccccc5)c4s3)cc2C)CC1 | 1.44% | 3.9% | -1.39%
COC(=O)c1cccc(CNCc2cccc(-c3csc(-c4nc5ccccc5[nH]4)c3)c2)c1 | 9.3% | 8.51% | 6.38%
CC(C)N1CCC(NCc2ccc(-c3ccc(Cl)cc3)cc2)CC1 | 11.6% | 13.6% | 10.2%
CCCCC#Cc1cnc2nc(N)[nH]c(=O)c2n1 | 1.66% | 1.03% | 0.91%
CCn1c(Sc2ccc(C#N)c([N+](=O)[O-])c2)nnc1-c1cc(OC)cc(OC)c1 | 1.62% | 0.59% | -0.03%

SMILES | inhibition [1] | inhibition [2] | inhibition [3]
O=C(Cc1cccc(O)c1)NCC(Cc1ccc(O)cc1)c1ccccc1 (stereo not given) | 0.64% | -0.06% | 0.22%
O=C(Nc1ccc(Cl)c(Cl)c1)N1CCC(CNCc2cccc([N+](=O)[O-])c2)CC1 | 3.92% | 4.18% | 5.3%
Nc1ccc(Oc2ccc(Cc3cnc(N)nc3N)cc2)cc1 | 3.93% | 4.16% | 3.87%
CN1c2ccc([N+](=O)[O-])cc2C(C)(C)C12C=Cc1cc(Br)cc([N+](=O)[O-])c1O2 (stereo not given) | 2.03% | -0.39% | -0.71%
Cc1cc(N[C@@H](CC(C)C)C(=O)NCCc2ccccc2)nc(NCC2CCCCC2)n1 | 6.58% | 6.23% | 3.37%
CC(C)CCNC(=N)Nc1ccc(OCCCCCOc2ccc(NC(=N)NCCC(C)C)cc2)cc1 | 6.46% | 3.87% | -1.73%
CCN1CCN(c2cc(C)c3cc(NC(=O)C=Cc4cccc(OC)c4OC)ccc3n2)CC1 | 5.91% | 11.3% | 1.27%
COc1cc(Cl)c(C)cc1N(Cc1ccccc1-c1ccccc1)S(=O)(=O)c1ccc(C(F)(F)F)cc1 | 1.01% | 0.29% | 0.43%
CS(=O)(=O)N(c1ccccc1)c1cc(C(=O)N[C@@H](Cc2ccccc2)[C@H](O)CNC2CCCCC2)cc(N2CCCC2=O)c1 | 1.9% | 1.63% | 0.49%
O=S(=O)(NCCN1CCCC1)c1cccc(-c2cccc(CNCc3ccccc3)c2)c1 | 20% | 17.2% | 11.7%
CC(C)NCc1cccc(-c2ccc(-c3nc4ccccc4[nH]3)cc2)c1 | 3.1% | 2.97% | 0.41%
N=C(N)NC(=O)Nc1cc(Br)c(Cl)c(Br)c1 | -0.91% | -1.3% | -1.76%
NC(=O)c1sc(-n2cnc3ccc(OCC4CCNCC4)cc32)cc1OCc1ccccc1C(F)(F)F | 0.4% | -0.16% | 0.31%
CCN1C(c2ccc(Cl)cc2)C(CNCc2ccccc2O)CC1(C)CO (stereo not given) | 8.9% | 7.62% | 4.57%
CCN(CC)S(=O)(=O)c1cc(-c2ccc(=O)n(CC(=O)c3ccc(C)cc3)n2)ccc1C | 4.68% | 6.23% | 2.45%
CN(C)c1ccc(-c2csc(C(=O)NC3CCCCN(Cc4ccc(C(C)(C)C)cc4)C3)c2)cc1 (stereo not given) | -1.22% | -0.61% | 1.96%
COc1ccc2[nH]cc(C3CCN(CCCCCNC(=O)c4ccc(-c5ccccc5)cc4)CC3)c2c1 | 4.24% | 3.36% | 2.9%
O=C(Cc1ccc(Cl)cc1)NC1CCN(c2ccnc3cc(Cl)ccc23)C1 (stereo not given) | -0.91% | 0.24% | 0.26%
CCOc1cc(CC)ccc1C1CCN(CCN2CCC(NC(=O)c3ccc(-c4ccc(C#N)cc4)cc3)CC2)CC1 | -0.43% | 0.77% | 1.19%
COc1ccc(NC(=O)Nc2cc(C)nc3cccnc23)cc1Cn1ccnc1 | 1.73% | 1.25% | 0.47%
CC1CN(Cc2cccc(F)c2)CCN1c1ccc(NC(=O)c2cccs2)cc1 (stereo not given) | -0.87% | -1.57% | -2.09%
CC(C)(C)c1ccc2oc(=O)n(C3CCN(C(=O)c4ccc([N+](=O)[O-])o4)CC3)c2c1 | 5.8% | 10.9% | 0.29%
CCN(CC)CCCN(Cc1ccc(-c2ccc(C(F)(F)F)cc2)cc1)C(=O)Cn1c(SCc2cccc(F)c2F)cc(=O)c2ccccc21 | 2.74% | 2.63% | 2.46%
CC(C)c1cn2c3c(cc(C(=O)N[C@@H](Cc4ccccc4)[C@H](O)CNC4CCCCC4)cc13)N(C)S(=O)(=O)CC2 | -1.18% | -0.34% | -2.44%

SMILES | inhibition [1] | inhibition [2] | inhibition [3]
Cc1nc(-c2ccc(-c3ccc(C(=O)Nc4ccc(I)c(OCC5CCCN5C)c4)cc3)c(C)c2)no1 (stereo not given) | 9.63% | 7.75% | 5.6%
COc1ccc2nccc([C@@H](O)CN3CCC(NC(=O)/C=C/c4cccc(C)c4)CC3)c2c1 | 11% | 9.47% | 3.43%
CCc1ccccc1-c1csc(C(=O)NCC2CCN(Cc3ccc(C(C)(C)C)cc3)C2)c1 (stereo not given) | 6.04% | 4.94% | 4.81%
CCOC(=O)c1cn(CC)c2cc(F)c(OC3CC4CCC3(C)C4(C)C)cc2c1=O (stereo not given) | -1.86% | -1.79% | -3.18%
CCC1CN2CCc3c([nH]c4ccccc34)C2CC1CC1NCCc2cc(OC)c(OC)cc21 (stereo not given) | 1.68% | 4.6% | 0.99%
CC(CN1CCN(C)CC1)C(=O)Nc1cccc(-c2ccc(-c3nc4cc(F)ccc4[nH]3)cc2)c1 (stereo not given) | 4.67% | 3.13% | 2.7%
CC(Cc1ccc(OCCN2CCN(c3ccccc3)CC2)cc1)NCC(O)c1cccc(Cl)c1F (stereo not given) | 2.22% | 0.09% | 1.85%
COc1ccc(CN2CCC(NCc3cccc(-n4ccnc4)c3)CC2)cc1 | 3.99% | 3.17% | 2.72%
Cc1cccc2nc(-c3cccc(-c4cccc(CN5CCN(c6ccc(C#N)cn6)CC5)c4)c3)[nH]c12 | 11.6% | 10.3% | 9.4%
O=C(NCCCCN1CCC(c2ccc3c(c2OCc2ccncc2)CCCC3)CC1)c1ccc(NC(=O)c2ccc(Cl)cc2)cc1 | 2.33% | 2.42% | 1.29%
CC(C)Oc1cc2c(cc1NS(=O)(=O)c1ccc(-c3ccc(Cl)cc3)cc1)CCN(C)CC2 | 2.55% | 7.31% | 4.31%
CCCCCCOc1ccc(C(=O)NCCC2CCN(CCCCCNC(=O)C=Cc3ccc(Cl)c(Cl)c3)CC2)cc1 | -0.8% | -0.99% | -0.17%
O=C(/C=C/c1ccc(Cl)cc1)NCCCCCN1CCC(c2c[nH]c3ccccc23)CC1 | 3.62% | 3.59% | 0.35%
CC1(C)NC(N)=NC(=N)N1OCCCc1ccc(Cl)cc1Cl | 2.76% | 1.95% | 2.33%
Cc1cc(N[C@@H](Cc2ccccc2)C(=O)NCc2cccc(F)c2)nc(NCCc2cccs2)n1 | 2.6% | 2.99% | 2.23%
CCc1cc(C(=O)c2cccc(C)c2)c(NC(=O)CN2CCN(C(=O)c3ccco3)CC2)s1 | 2.38% | 2.67% | 2.44%
Cc1noc(C)c1-c1cccc(CNCc2cccc(-c3cccc(-c4nc5cccc(C)c5[nH]4)c3)c2)c1 | -0.61% | -0.81% | -0.78%
O=C(N[C@@H](CC1CCCCC1)C(=O)NC1CCCc2ccccc21)c1ccc(O)c(-c2ccc(Cl)c(Cl)c2)c1 (stereo not given in full) | 1.23% | 0.75% | 0.12%
CN1CCC(N2CCN(Cc3ccc(-c4ccc(-c5nc6ccccc6[nH]5)s4)cc3)CC2)CC1 | 8.42% | 8.75% | 5.9%
COc1cc(Cc2cnc(N)nc2N)cc(OCCCOc2ccccc2)c1OC | 7.68% | 4.04% | 4.99%
CCCc1cc(OC)c(CC2c3cc(O)c(Cl)cc3C(c3ccccc3)CN2C)cc1OC (stereo not given) | 7.84% | 1.11% | 3.98%
O=C1NC(=O)C(c2cccc(NC(=O)c3ccncc3)c2)=C1c1ccccc1 | 1.05% | 1.65% | -4.34%
